Experimental data as given in PubChem BioAssay.
Activity calls are given as the source filed them.

Assays:
Albumin (Bos taurus) = Albumin (Bos taurus) (UniProt P02769); assay: compounds binding labelled BSA control protein – biochemical, small-molecule microarray, Alexa647 label, 635/667 nm fluorescence, artefact control for SMM control protein annotation, profiling panel (AID 1118); conditions: BSA-A647 binding, fluorescence 635 nm, higher = more signal;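 further: score merges 667 nm emission intensity and signal-to-noise per printed compound spot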
[1] = probe aXIP binding to arrayed compounds – biochemical, NeuroSMM set, 635/667 nm fluorescence, primary screen (AID 1119); conditions: small-molecule microarray, higher = more signal, called active from +8 up or from −8 down;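 further: probe is the protein aXip251-270 applied at 1 µg/mL to compound-printed slides; binding of probe to printed compounds measured as 667 nm fluorescence plus signal to noise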
[2] = probe aNOTCH3 binding on compound microarray – biochemical, small-molecule microarray, 635/667 nm fluorescence, primary screen (AID 1120); conditions: higher = more signal;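 further: probe is a biotin-tagged antibody raised against NOTCH3 rather than NOTCH3 protein; score merges spot fluorescence near 667 nm with spot signal to noise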
[3] = probe aNOTCH2 binding on compound microarray – biochemical, small-molecule microarray, 635/667 nm fluorescence, primary screen (AID 1121); conditions: higher = more signal;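 further: score merges feature fluorescence read at 667 nm with its signal to noise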
[4] = target: Carbonic anhydrase 2 (Homo sapiens) (UniProt P00918); assay: compounds binding carbonic anhydrase 2 – biochemical, small-molecule microarray, Alexa647-labelled CAII, profiling panel (AID 1122); conditions: CAII-A647 binding fluorescence, higher = more signal
[5] = COS7 lysate on small-molecule microarray, probe aHis, 635 nm (AID 1123); conditions: COS7 cell lysate, fluorescence, higher = more signal;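 further: z-score combines 667nm fluorescence intensity with signal-to-noise per printed compound spot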
[6] = probe aLAP1 signal on lysate-treated microarray – cell lysate, small-molecule microarray, COS7 lysate, primary screen (AID 1124); conditions: probe aLAP1, fluorescence, higher = more signal;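 further: lysate comes from COS7 cells expressing LAP1 and is applied at 0.3 µg/mL; score merges spot fluorescence near 667 nm with signal-to-noise over triplicate slides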
Sam68 (KHDRBS1) = assay: compounds binding KHDRBS1 protein – biochemical, small-molecule microarray, 635 nm fluorescence, primary screen (AID 1125); conditions: higher = more signal;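 further: score merges 667 nm channel intensity with signal to noise over triplicate slides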
[7] = system: Chordin-like protein 2 (CHRDL2); assay: compounds binding chordin-like 2 – biochemical, small-molecule microarray, 635 nm fluorescence, primary screen (AID 1126); conditions: fluorescence 635 nm, higher = more signal;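 further: printed compound slides probed with Chrdl2 protein at 4 µg/mL for 1 h at 4 C; score merges 667 nm emission intensity with signal to noise over three replicate slides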
[8] = target: Concanavalin-A (Canavalia ensiformis) (UniProt P02866); assay: compounds binding concanavalin A lectin – biochemical, small-molecule microarray, Alexa647 label, 635 nm, artefact control for SMM control protein annotation, primary screen (AID 1127); conditions: ConA-A647 binding fluorescence, higher = more signal;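 further: z combines 667 nm emission intensity with signal-to-noise across three replicate slides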
Sequence of Concanavalin-A (Canavalia ensiformis) (P02866 whole entry, looked up): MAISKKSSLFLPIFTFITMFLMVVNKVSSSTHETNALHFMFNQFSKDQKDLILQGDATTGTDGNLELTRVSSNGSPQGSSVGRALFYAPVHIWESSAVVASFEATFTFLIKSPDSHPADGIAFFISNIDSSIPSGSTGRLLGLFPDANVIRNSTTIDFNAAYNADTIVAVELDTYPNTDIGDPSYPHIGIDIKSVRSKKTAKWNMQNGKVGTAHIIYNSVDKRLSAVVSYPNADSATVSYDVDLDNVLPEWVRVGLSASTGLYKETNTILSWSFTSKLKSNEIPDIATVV

Sequence of Albumin (Bos taurus) (P02769 whole entry, looked up): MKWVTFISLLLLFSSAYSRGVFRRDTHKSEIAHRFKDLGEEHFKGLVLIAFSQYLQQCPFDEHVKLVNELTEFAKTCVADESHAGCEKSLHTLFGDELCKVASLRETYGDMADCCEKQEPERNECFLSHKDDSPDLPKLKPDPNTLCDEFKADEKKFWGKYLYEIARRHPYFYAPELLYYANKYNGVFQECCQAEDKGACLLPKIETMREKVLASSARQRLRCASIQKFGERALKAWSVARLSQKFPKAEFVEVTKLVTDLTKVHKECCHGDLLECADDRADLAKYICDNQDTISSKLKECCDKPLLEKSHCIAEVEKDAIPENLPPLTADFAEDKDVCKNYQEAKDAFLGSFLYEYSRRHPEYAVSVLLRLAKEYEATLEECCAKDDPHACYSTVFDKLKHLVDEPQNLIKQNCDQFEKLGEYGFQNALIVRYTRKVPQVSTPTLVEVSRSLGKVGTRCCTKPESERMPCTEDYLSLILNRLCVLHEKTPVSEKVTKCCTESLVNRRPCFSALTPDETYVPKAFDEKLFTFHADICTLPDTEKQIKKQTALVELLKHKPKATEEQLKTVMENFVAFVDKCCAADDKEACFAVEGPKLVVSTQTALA

Row | SMILES | composite z-score (Albumin (Bos taurus)) | composite Z-score [1] | composite z-score [2] | composite z-score [3] | composite z-score [4] | composite z-score [5] | composite z-score [6] | composite z-score (Sam68 (KHDRBS1)) | composite z-score [7] | composite z-score [8]
1 | COc1ccccc1CN1C(=O)c2ccccc2[C@@]2(Cc3ccccc3N(C3CC3)C2=O)[C@@H]1c1ccc(CO)cc1 | 0.0999 | 0.794 (inactive) | -0.15 | -0.112 | 0.669 | 0.165 | -0.978 | -0.557 | -0.39 | 0.107
2 | COCCOC(=O)N1C(=O)[C@@]2(c3cc(C#Cc4ccc(OC)cc4)ccc31)[C@H](C(N)=O)[C@H]1C(=O)O[C@H](c3ccccc3)[C@H](c3ccccc3)N1[C@@H]2c1ccc(OCCO)cc1 | -0.884 | 0.393 (inactive) | 0.43 | -0.0984 | 0.332 | 1.79 | 0.52 | 1.3 | 0.714 | 0.921
3 | COCCOC(=O)N1C(=O)[C@@]2(c3cc(C#CCCO)ccc31)[C@H](c1ccc(OCCO)cc1)N1[C@H](c3ccccc3)[C@H](c3ccccc3)OC(=O)[C@H]1[C@@H]2C(=O)N1CCc2cc(OC)c(OC)cc2C1 | -0.627 | 0.443 (inactive) | 0.0893 | -0.0731 | 0.239 | 1.06 | 1.48 | 1.31 | 0.559 | 1.08
4 | C[C@H]1ON(c2ccccc2)[C@@H](c2ccccc2)[C@@H]1C(=O)N1C(=O)OC[C@@H]1c1ccccc1 | 0.0537 | 1.2 (inactive) | -0.0493 | -0.118 | 0.259 | 0.46 | -0.0222 | 0.44 | 0.424 | 0.0565
5 | COc1cc2c(cc1OC)CN(C(=O)[C@@H]1[C@H]3C(=O)O[C@H](c4ccccc4)[C@H](c4ccccc4)N3[C@H](c3ccc(OCCO)cc3)[C@@]13C(=O)Nc1ccc(C#CCCO)cc13)CC2 | 0.379 | 1.29 (inactive) | 0.81 | -0.0669 | 0.428 | 2.92 | 0.364 | 1.3 | 0.703 | 1.02
6 | COC(=O)[C@@]1(Cc2ccccc2)[C@H]2c3cc(C(=O)N4CCCC4)n(Cc4ccccc4)c3C[C@H]2CN1C(=O)c1ccccc1 | 0.76 | 0.689 (inactive) | 0.591 | 0.302 | 0.637 | 2.36 | -0.0361 | 0.5 | -0.883 | 0.914
7 | COCC(=C=CC[C@@H](O)c1ccccc1OCCO)C[C@@H](O)c1ccccn1 | -0.203 | -0.422 (inactive) | -0.0043 | -0.117 | 0.777 | 1.28 | 0.583 | 0.86 | -0.0696 | 0.742
8 | Cc1ccccc1C(O)C1C=CC2C(=O)N(Cc3ccccc3)C(=O)C2N1n1cnnc1 (stereo not given) | 0.756 | 0.358 (inactive) | 0.159 | -0.137 | 0.71 | 0.774 | -0.0065 | 1.01 | -0.317 | 0.71
9 | COC(=O)[C@]1(Cc2ccccc2N=[N+]=[N-])N=C(c2ccc(OCCCO)cc2)O[C@@H]1c1ccccc1 | -0.274 | 0.747 (inactive) | 0.0773 | -0.0487 | 0.412 | 1.82 | 0.225 | 0.622 | -1.1 | 0.458
10 | C=C(CCCC)/C(=C/C[C@H](OC(=O)c1ccncc1)c1ccc(CO)o1)c1cc(C(=O)OC)ccc1OC | 0.572 | 0.243 (inactive) | 0.201 | -0.0534 | 0.609 | 1.38 | 0.51 | 1.31 | 0.487 | 1.02
11 | C=CC[C@@]1(C(=O)NCCN2CCOCC2)N=C(c2ccc(OCCCO)cc2)O[C@@H]1c1ccccc1 | 0.262 | -0.288 (inactive) | 0.291 | -0.0907 | 0.673 | 2.52 | 0.871 | 1.12 | 1.4 | 0.608
12 | NC(=O)[C@@H]1[C@H]2C(=O)O[C@H](c3ccccc3)[C@H](c3ccccc3)N2[C@H](c2ccccc2OCCO)[C@@]12C(=O)Nc1ccc(C#CCCO)cc12 | 0.59 | -0.309 (inactive) | -0.218 | -0.147 | 0.71 | 0.663 | 0.148 | 0.13 | -0.68 | 1.18
13 | CCOC(=O)C1=CC[C@@H](c2cccc(Br)c2)N(S(=O)(=O)c2ccc(C)cc2)[C@H]1c1ccc([N+](=O)[O-])cc1 | 0.861 | 0.338 (inactive) | 0.0116 | -0.0856 | 0.586 | 2.45 | 0.885 | 1.08 | 0.625 | 1
14 | CC(C)CCC[C@@H](C)[C@H]1CC[C@@]2(C)C3=C(CC[C@]12C)[C@@]1(C)CC[C@H](OC(=O)c2ccc(N)cc2)C(C)(C)C1CC3 (stereo not given in full) | 0.0881 | -0.196 (inactive) | 0.0406 | -0.207 | 0.0778 | -0.221 | -0.252 | 0.401 | 0.456 | 0.462
15 | CO[C@H]1O[C@H](CO)[C@@H](OC(=O)Nc2cccc(F)c2)[C@H](OC(=O)Nc2ccc3c(c2)OCO3)[C@H]1OC(=O)Nc1ccc2c(c1)OCO2 | 0.445 | 0.859 (inactive) | 0.0225 | -0.0508 | 0.728 | 2.23 | 0.315 | 1.3 | 0.163 | 0.731
16 | COC(=O)[C@@]1(Cc2ccc(OC)cc2)[C@H]2c3cc(C(=O)N4CCCC4)n(CCF)c3C[C@H]2CN1C(=O)c1ccccc1 | 0.978 | 0.573 (inactive) | 1.97 | 1.15 | 0.755 | 3.15 | 0.478 | 0.757 | -0.258 | 0.99
17 | NC(=O)NCC#Cc1ccc2c(c1)[C@]1(C(=O)N2)[C@H](c2ccc(O)cc2)N2[C@H](c3ccccc3)[C@H](c3ccccc3)OC(=O)[C@H]2[C@@H]1C(=O)NC[C@H](O)c1ccccc1 | 0.233 | -0.539 (inactive) | -0.464 | -0.122 | -0.051 | 0.327 | 0.469 | -1.03 | -1.12 | -1.34
18 | CCCCC(O)C1C=CC2C(=O)N(Cc3ccccc3)C(=O)C2N1n1cnnc1 (stereo not given) | -0.0045 | 0.406 (inactive) | 0.0039 | -0.101 | 0.644 | 1.4 | 0.0713 | 1.01 | -0.0652 | 0.216
19 | COc1ccc([Si](C)(C)[C@@H]2[C@@H](CC(=O)N(CCO)Cc3ccccc3)O[C@]3(C(=O)N(C)c4c(Br)cc(C)cc43)[C@H]2C)cc1 | 0.597 | 0.0128 (inactive) | -0.0918 | -0.124 | 0.154 | 0.741 | 0.231 | 0.649 | 1.4 | -0.126
20 | COCCOC(=O)N1C(=O)[C@@]2(c3cc(C#CCNC(N)=O)ccc31)[C@H](C(=O)N1CCCCCCC1)[C@H]1C(=O)O[C@H](c3ccccc3)[C@H](c3ccccc3)N1[C@@H]2c1ccc(OCCO)cc1 | 0.27 | 0.32 (inactive) | 0.331 | 0.0245 | 0.244 | 0.46 | 1.32 | 0.653 | 0.298 | 0.979
21 | C=CC[C@]1(C(=O)NCC(O)CO)N=C(c2ccc(OCCCO)cc2)O[C@H]1c1ccccc1N=[N+]=[N-] (stereo not given in full) | 0.933 | 0.171 (inactive) | 0.0876 | 0.132 | 0.766 | 2.78 | 1.41 | 0.645 | -0.451 | -0.0308
22 | O=C(N1CCOCC1)[C@@]1(CCS(=O)(=O)c2ccccc2)COC(c2ccc(OCCCO)cc2)=N1 | 0.39 | 0.667 (inactive) | -0.0073 | -0.191 | 0.704 | 2.45 | -0.0296 | 0.605 | -0.034 | -0.257
23 | O=C(CS)NCCCCCNC(=O)[C@@H]1C[C@@H]2C(=O)N3CCC[C@H]3C(=O)N2[C@@H]1c1ccc(O)cc1 | -0.683 | 0.647 (inactive) | -0.0587 | -0.151 | 0.636 | 1.86 | 0.363 | 0.928 | -0.0012 | 1.15
24 | C=CCC(OC(C)=O)[C@@H]1[C@@H](N(Cc2ccc(-c3ccccc3)cc2)C(=O)Cc2ccc(OC)cc2)c2cc(OCCCO)ccc2N1C(=O)c1ccc(-c2ccccc2)cc1 (stereo not given in full) | -0.146 | -0.427 (inactive) | 0.268 | 0.0224 | 0.204 | -0.0315 | 0.394 | -0.323 | 0.268 | -0.781
25 | O=C1C2C=CC(C(O)c3ccc(Br)cc3)N(Nc3ccccc3)C2C(=O)N1c1ccccc1 (stereo not given) | 0.875 | -0.0127 (inactive) | 0.328 | 0.166 | 0.652 | 1.76 | 0.189 | 0.668 | 0.527 | 0.722
26 | CCCc1cc2c(n1Cc1ccc(OC)cc1)C(C)C1CN(C(=O)c3ccccc3)C(C)(C(=O)OC)C21 (stereo not given) | 1.08 | -0.41 (inactive) | 0.223 | 0.16 | 0.571 | 3.13 | 0.746 | 1.25 | -1.63 | 1.18
27 | C=CC[C@]1(C(=O)N(C)C)N=C(c2ccc(OCCCO)cc2)O[C@H]1c1ccccc1 | 0.641 | -0.001 (inactive) | 0.297 | -0.124 | 0.687 | 2.93 | 0.795 | 1.26 | -0.336 | 0.999
28 | CC(C)c1ccc(NN2C(C(O)c3ccccn3)C=CC3C(=O)N(c4ccccc4)C(=O)C32)cc1 (stereo not given) | 0.835 | -0.232 (inactive) | 0.447 | 0.142 | 0.808 | 2.92 | 0.881 | 1.32 | -0.159 | 1.1
